17 compounds from PubChem BioAssay (NCATS) can be followed below.

Molecules are shown by their SMILES. Unmarked numbers belong to inactive results. Inconclusive results are not listed. The source made the active and inactive calls. Calls come from the whole dose curve; as a rule, active = well fitted curve in the direction sought with a large enough effect; inconclusive = small, poorly fitted or top-dose-only effect, or another doubt; inactive = no such curve, though single readings can be large; an effect the other way counts as inactive or inconclusive.

In test [1] the target is Glutathione peroxidase 1 (Homo sapiens) (UniProt P07203). Briefly: Primary qHTS Assay for Inhibitors of Recombinant Selenoprotein Glutathione Peroxidase 1 (GPX1) (AID 1845191). For activity, negative = inhibition: % is set by controls: 0 for no effect and ±100 for the full control effect. Note: nearly all actives have a fitted effect of over 65% in size. Put shortly:
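Recombinant GPX1 (10 nM final) was preincubated with compound for 30 min at room temperature, then reacted with 1 mM GSH, 0.5 mM CHP, 0.5 mM NADPH and 100 nM glutathione reductase; NADPH fluorescence (340/450 nm) was read at 0 and 15 min.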
On the technique in general: In qHTS, concentration-response curves come from the screen itself.

The target in test [2] is Phospholipid hydroperoxide glutathione peroxidase GPX4 (Homo sapiens) (UniProt P36969). Briefly: Primary qHTS Assay for Inhibitors of Recombinant Selenoprotein Glutathione Peroxidase 4 (GPX4) (AID 1845192). For activity change, negative = inhibition: series mostly up to about 50 µM; % is set by controls: 0 for no effect and ±100 for the full control effect. Note: nearly all actives have a fitted effect of over 65% in size. Put shortly:
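GR-coupled readout: 100 nM GR, 1 mM GSH, 0.5 mM NADPH; NADPH fluorescence (ex 340/em 450 nm) read at t=0 and after 15 min RT. GPX4 200 nM, preincubated 30 min with compound; substrate 0.5 mM CHP.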

Test [3] has as its target Luciferin 4-monooxygenase (Photinus pyralis) (UniProt P08659). Briefly: Primary firefly luciferase (FLuc) qHTS assay for identification of artifact compounds. (AID 1845220).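 For activity change, negative = inhibition: series mostly up to about 54 µM; plate controls were DMSO vehicle for no effect and no enzyme for full effect.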 Note: nearly all actives have a fitted effect of over 60% in size. Put shortly:
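In this counter-screen for luciferase artifacts, test compounds met substrate (10 uM each luciferin and ATP) before 10 nM enzyme started the reaction. Light output was measured 5 min later.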

Test [4] in a line: Primary fluorescence-based thiol-reactive (MSTI) qHTS assay for identification of artifact compounds. (AID 1845221).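 For activity change, negative = thiol reactive: series mostly up to about 54 µM; thiol-reactive compounds lower the probe fluorescence signal.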 Note: nearly all actives have a fitted effect of over 65% in size. Note: potency is the fitted concentration of half-maximal effect. In short, it runs like this:
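Probe: MSTI 4 uM, PBS pH 7.4, 2% DMSO. Incubation 1 h, RT, light-protected. Readout fluorescence 525/598 nm.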

The test system of test [5] is Nanoluciferase (engineered Oplophorus gracilirostris luciferase). Briefly: Primary Nanoluciferase (NLuc) qHTS assay for identification of artifact compounds. (AID 1845222).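 Note: NLuc secreted into diluted conditioned medium of S16 cells; series mostly up to about 54 µM; 0% = DMSO and -100% = no enzyme.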 Put shortly: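 Using secreted nanoluciferase in S16 culture medium (0.22 um filtered, 1:55 dilution), compounds were preincubated 15 min at RT. Signal was generated with Nano-Glo reagent (1:100) over 5 min.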

The nature of test [6]: Primary redox qHTS assay for identification of artifact compounds. (AID 1845223).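 Note: 0% = DMSO and 100% = reference compound.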 Put shortly: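 Amplex Red (25 uM) and HRP (250 mU/mL) in HBSS, with compounds for 15 min, then 250 uM DTT for 30 min, room temperature, dark. Fluorescence 525/598 nm read; normalized to DMSO and 10 uM DA3003; Hill fit.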

Chain of Phospholipid hydroperoxide glutathione peroxidase GPX4 (Homo sapiens) (P36969 whole entry, looked up): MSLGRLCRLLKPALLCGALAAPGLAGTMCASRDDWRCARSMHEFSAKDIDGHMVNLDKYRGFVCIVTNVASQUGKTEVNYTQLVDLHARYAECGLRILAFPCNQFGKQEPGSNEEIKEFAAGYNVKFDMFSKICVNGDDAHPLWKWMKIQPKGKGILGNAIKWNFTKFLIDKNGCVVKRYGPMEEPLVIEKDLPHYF
Chain of Glutathione peroxidase 1 (Homo sapiens) (P07203 whole entry, looked up): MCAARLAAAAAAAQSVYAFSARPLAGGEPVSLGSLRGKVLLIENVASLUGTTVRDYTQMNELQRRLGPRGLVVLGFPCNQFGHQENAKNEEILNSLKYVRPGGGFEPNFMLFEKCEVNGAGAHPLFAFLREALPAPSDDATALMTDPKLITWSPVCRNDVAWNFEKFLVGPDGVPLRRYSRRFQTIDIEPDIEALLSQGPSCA

Regarding `COc1cc2c(cc1OC)CN(C(=O)[C@@H](NCc1ccncc1)C(C)(C)C)CC2`, the Potency result in test [1], in test [2], in test [3], in test [4] and in test [5] was “inactive” in each case.
In the case of `CCCn1cnc2c(NCc3ccccc3)nc(N[C@H](CC)CO)nc21`, the Potency result in test [1], in test [2], in test [3], in test [4] and in test [5] was “inactive” in each case.
Regarding `FC(F)(F)c1cc(C(F)(F)F)c2ccc3nc(-c4nnco4)cn3c2n1`, the Potency entry in test [1], in test [2], in test [3], in test [4] and in test [5] was “inactive” each time.
As to `CCC(C)/C=C(C)/C=C/C1=CC2=C(Cl)C(=O)C(C)(OC(C)=O)C(=O)C2=CN1C1CCCCN(C(CCC(N)=O)C(=O)O)C1=O` (configuration not stated), the Potency result in test [1], in test [2], in test [3] and in test [5] was “inactive” in each case. Besides, the Potency in test [4] was 0.446 µM (active).
Consider `C[C@@H]1O[C@@H](O[C@@H]2[C@@H](O)[C@H](O[C@@H]3[C@@H](O)[C@@H](O)[C@H](O[C@H]4[C@H](OC(=O)[C@]56CCC(C)(C)C[C@H]5C5=CCC7[C@@]8(C)C[C@H](O)[C@H](O[C@@H]9O[C@H](C(=O)O)[C@@H](O)[C@H](O)[C@H]9O)[C@@](C)(CO)C8[C@H](O)C[C@@]7(C)[C@]5(C)CC6)OC[C@H](O)[C@@H]4O)O[C@H]3C)OC[C@H]2O)[C@H](O)[C@H](O)[C@H]1O` (some centres not stated), for which the results for the outcome in test [1] and in test [3] were “inactive [at 9.52 µM]” and “inactive [at 11.6 µM]”, respectively. For the same compound, the activity change, negative = inhibition in test [2] is -2.98% [at 9.73 µM]. Besides, the activity change, negative = thiol reactive in test [4] is 319% [at 11.5 µM]. Further, the activity, negative = inhibition in test [5] was 0.798% [at 11.6 µM].
For `CC1CCCC2OC2C(=O)c2c(O)cc(O)cc2CC(=O)O1` (configuration not stated), the Potency result in test [1], in test [2], in test [3] and in test [5] was “inactive” throughout. Moreover, in test [4], the Potency was 8.44 µM (active).
For the compound `CC(CCC1(O)OC2CC3C4CCC5CC(O[C@@H]6O[C@H](CO)[C@@H](O)[C@H](O)[C@H]6O[C@@H]6OC[C@@H](O)[C@H](O)[C@H]6O)C(O)CC5(C)C4CCC3(C)C2C1C)CO[C@@H]1O[C@H](CO)[C@@H](O)[C@H](O)[C@H]1O` (some centres not stated), the Potency result in test [1] and in test [2] was “inactive” in each case. In addition, the activity change, negative = inhibition in test [3] is 1.24% [at 11.6 µM]. Moreover, the activity change, negative = thiol reactive in test [4] is -13.7% [at 11.5 µM]. The activity, negative = inhibition in test [5] is 4.39% [at 11.6 µM].
Regarding `CC(=O)c1c(O)cc2cccc3c2c1CC(C)(O)O3` (configuration not stated), the Potency result in test [1], in test [2], in test [3] and in test [5] was “inactive” each time. The Potency in test [4] was 5.32 µM (active).
For `CC(=O)OC1C(O)C(C)=C(CCC(C)CC(=O)O)C2(C)CCCC(C)(C)C12` (configuration not stated), the Potency entry in test [1], in test [2], in test [3], in test [4] and in test [5] was “inactive” each time.
Regarding `C=CC(C)(O)CC/C=C(\C)C(=O)OCC1OC(OC2CCC3(C)C(CCC4(C)C3CC=C3C5CC(C)(C)C(O)CC5(C(=O)O)CCC34C)C2(C)C)C(O)C(OC2OC(CO)C(O)C(OC3OC(CO)C(O)C(OC4OC(COC5OC(CO)C(O)C(O)C5O)C(O)C(O)C4O)C3O)C2O)C1O` (configuration not stated), the values for the outcome in test [1], in test [2] and in test [3] were “inactive [at 9.52 µM]”, “inactive [at 9.73 µM]” and “inactive [at 11.6 µM]”, respectively. The activity change, negative = thiol reactive in test [4] is 67.6% [at 11.5 µM]. For the same compound, the activity, negative = inhibition in test [5] was 4.87% [at 11.6 µM].
Regarding `CC(=O)N1c2ccccc2C2(O)CC3C(=O)NC(CC(C)C)C(=O)N3C12` (configuration not stated), the Potency result in test [1], in test [2], in test [3], in test [4] and in test [5] was “inactive” each time.
Regarding `CO[C@@]12CC3[C@@H]([C@@H](O)[C@@H](OC(C)=O)C4[C@](C)(COC(C)=O)CCC[C@]34C)[C@@H](C)C1=CC(=O)O2` (some centres not stated), the Potency result in test [1], in test [2], in test [3], in test [4] and in test [5] was “inactive” throughout.
Take `CC1=CC(=O)C[C@H]2[C@@H]1CC[C@@H](C)[C@]21CO[C@H](c2ccoc2)C1=O`: the Potency result in test [1], in test [2], in test [3], in test [4] and in test [5] was “inactive” throughout.
As to `COc1cc(CCc2ccccc2)c(C(=O)O)c2c1CC(C(C)(C)O)O2` (configuration not stated), the Potency result in test [1], in test [2], in test [3], in test [4] and in test [5] was “inactive” throughout.
As to `COc1cc(-c2cccc(O)c2)cc2c1OCO2`, the Potency result in test [1], in test [2], in test [3] and in test [5] was “inactive” throughout. The Potency in test [4] was 26.7 µM (active).
For `C=C1CC2C3(C)C(OC(C)=O)CC(=O)OC(C)(C)C3C(O)C(OC(C)=O)C2(C)C2C(=O)OC(C)C(=O)C12C` (configuration not stated), the Potency result in test [1], in test [2], in test [3], in test [4], in test [5] and in test [6] was “inactive” throughout.
In the case of `O=C(/C=C/c1ccc(O)cc1)OCC1=C[C@@H](O)[C@@H]2C=CO[C@@H](O[C@@H]3O[C@H](CO)[C@@H](O)[C@H](O)[C@H]3O)[C@H]12`, the Potency entry in test [1], in test [2], in test [3], in test [5] and in test [6] was “inactive” each time. Further, in test [4], the Potency is 5.82 µM (active).
